Here are results for 40 compounds from PubChem BioAssay (NCATS).

A short description of the assay: qHTS profiling of the MIPE4 collection as inhibitors of Plasmodium falciparum (3D7) proliferation (AID 743344).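 Further: scaled between DMSO vehicle wells and 0.29 µM artemisinin as full inhibition.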 The following applies: P. falciparum 3D7 in erythrocytes, SYBR Green DNA fluorescence, 72 h; at 28.5 µM unless noted. The source says: Plasmodium falciparum is a virulent malarial parasite that kills 1-2 million people worldwide each year. Transmitted by mosquitoes, the sporozoite form of the parasite enters the blood stream to infect hepatocytes, where they become merozoites that infect red blood cells (erythrocytes). Within erythrocytes, merozoites begin a […] cycle of growth and division, after which the parasite is released to infect new red blood cells. Gametocytes, which form within erythrocytes as well, circulate in the bloodstream and are ingested by the mosquito, thereby completing the life cycle. To profile malarial isolates for differential chemical responses and to identify inhibitors of malarial growth, an assay that measures P. falciparum growth and replication within erythrocytes was employed. This assay uses a DNA binding fluorescent dye (SYBR Green) to detect parasite DNA following cell lysis. Because mature erythrocytes lack DNA, only Plasmodium-derived DNA is detected.
The SYBR Green viability assay was adapted from a method described previously (Plouffe et al., 2008). For screening 3 ul culture medium was dispensed into 1536 well black clear bottom plates (Aurora Biotechnologies) using a Multidrop Combi (Thermo Fisher Scientific Inc.), 23 nL compounds in DMSO were added by a pin tool (Kalypsys), and 5 ul of erythrocytes infected with P. falciparum (0.3% parasitemia, 2.5% hematocrit final concentration) were added. The plates were incubated at 37 C in a humidified incubator in 5% CO2 for 72 h, and 2 ul lysis buffer (20 mM Tris HCl, 10 mM EDTA, 0.16% saponin, 1.6% triton X, 10X SYBR Green I supplied as 10,000X […] by Invitrogen) was added to each well. The plates were mixed for 25 sec with gentle shaking and incubated overnight at room temperature in the dark. The following morning, fluorescence intensity at 485(14) nm excitation and 535(25) nm emission wavelengths was measured on an EnVision (Perkin Elmer) plate reader. Plate reads were normalized relative to the control inhibitor (0.29 uM artemisinin) and vehicle (DMSO) wells present on each plate and then corrected by an algorithm using vehicle-only control plates at the beginning and end of the compound plate stack.
(In qHTS, concentration-response curves come from the screen itself.)
As to `O=c1c(-c2ccc(O)cc2)coc2cc(OC3O[C@H](CO)[C@H](O)[C@H](O)[C@H]3O)cc(O)c12` (stereo not given in full), the parasite growth, % of DMSO control is 57%.
In the case of `N[C@@]1(C(=O)O)CS(=O)(=O)[C@H]2[C@H](C(=O)O)[C@H]21` it was 57.1%; in that of `Cc1nnc(C(C)C)n1C1C[C@H]2CC[C@@H](C1)N2CC[C@H](NC(=O)C1CCC(F)(F)CC1)c1ccccc1` (stereo not given in full), 69.7%; in that of `CC(=Cc1ccccc1)C=C1SC(=S)N(CC(=O)O)C1=O`, 92.1%.
Consider `O=c1cc(-c2ccccc2)oc2cc(O)cc(O)c12`, for which the parasite growth, % of DMSO control was 48.1%.
The compound `Nc1ncnc2c1nc(Cl)n2[C@@H]1O[C@H](CO)[C@@H](O)[C@@H]1O` registered a parasite growth, % of DMSO control of 187%.
As to `COc1cc2ncnc(-n3nc(-c4ccccn4)nc3N)c2cc1OC`, the parasite growth, % of DMSO control is 15.5%.
`CS(=O)c1ccc(-c2nc(-c3ccc(F)cc3)c(-c3ccncc3)[nH]2)cc1` (stereo not given) yielded a parasite growth, % of DMSO control of 19.5% [at 57.5 µM].
In the case of `CCn1c(C(=O)N(C2CC2)C2CC2)cc2c3c(ncn3C)c(Nc3cc(C)n(C)n3)nc21` it was 9.81%; in that of `O=C(Nc1c(Cl)cncc1Cl)c1ccc(OC(F)F)c(OCC2CC2)c1`, 109%.
As for `CCN(CC)CCOc1ccc(C(=C(Cl)c2ccccc2)c2ccccc2)cc1`, the parasite growth, % of DMSO control worked out at 5.06%.
In turn, `O=C1C(Cl)=C(NCCN2CCOCC2)C(=O)c2ncccc21` showed a parasite growth, % of DMSO control of 15.2%.
`O=C(O)CCC1CCC(c2cc(F)ccc2F)(S(=O)(=O)c2ccc(Cl)cc2)CC1` (stereo not given) registered a parasite growth, % of DMSO control of 66.9%.
Consider `Cc1ccc(Nc2cc(-c3cccc(N4C(=O)c5ccccc5C4=O)c3)ncn2)cc1NS(C)(=O)=O`, for which the parasite growth, % of DMSO control was 76.1%.
In the case of `COc1cc(NC(=O)c2ccc(-c3ccc(Cl)cc3)o2)cc(OC)c1`, the parasite growth, % of DMSO control was found to be 97.8%.
As to `CC(C)C(=O)Nc1ncc(-c2cc(C(F)F)nn2-c2c(Cl)cccc2Cl)s1`, the parasite growth, % of DMSO control stood at 9.88%.
`CO[C@H]1C=CC=C(C)C(=O)NC2=CC(=O)C(NCCN(C)C)=C(C[C@@H](C)C[C@H](OC)[C@@H](O)[C@@H](C)C=C(C)[C@@H]1OC(N)=O)C2=O`: the parasite growth, % of DMSO control stood at 5.12%.
Turning to `O=c1cc(N2CCOCC2)oc2c(-c3cccc4c3sc3ccccc34)cccc12`, the parasite growth, % of DMSO control amounted to 11.6%.
`CCOc1ccc(Nc2nc(-c3c(C)nc4ccccn34)cs2)cc1`: the parasite growth, % of DMSO control was determined as 11.9%.
The value for `O=C(CCN1CCN(C(=O)OCc2cc(Cl)cc(Cl)c2)CC1)c1ccc2[nH]c(=O)oc2c1` was 101%; that for `C[C@]12CC[C@@H]3c4ccc(O)cc4CC[C@H]3[C@H]1C[C@@H](O)[C@H]2O` was 87%; that for `Cn1cc(C=C2C(=O)Nc3cccnc32)c2ccccc21` was 42.6%.
Turning to `Oc1ccc(C2=Cc3ccc(O)cc3OC2)cc1`, the parasite growth, % of DMSO control came to 19.6%.
In the case of `COc1ccc(-c2coc3cc(O)ccc3c2=O)cc1`, the parasite growth, % of DMSO control was found to be 65.1%.
Compound `CC(C)(C)Cn1c(N)nc2ccc(-c3[nH]c(C(C)(C)C)nc3-c3ccc(F)cc3)nc21` yielded a parasite growth, % of DMSO control of 11%.
The compound `Nc1ncnc2c1ncn2[C@@H]1O[C@@H](CO)[C@H](O)[C@H]1O` came in with a parasite growth, % of DMSO control of 103%.
The value for `CC(=O)OC1C(C)OC(Oc2c(-c3ccc(O)cc3)oc3cc(O)cc(O)c3c2=O)C(O)C1OC(C)=O` (stereo not given) was 11.3%.
In the case of `NC(CO)(CO)CCc1ccc(Sc2cccc(OCc3ccccc3)c2)cc1Cl` it was 4.87%.
The value for `COc1ccc(-c2oc3c(CC=C(C)C)c(OC4O[C@H](CO)[C@@H](O)[C@H](O)[C@@H]4O)cc(O)c3c(=O)c2OC2O[C@@H](C)[C@H](O)[C@@H](O)[C@@H]2O)cc1` (stereo not given in full) was 8.49%; that for `Cc1[nH]c(C=C2C(=O)Nc3ccc(S(=O)(=O)Cc4c(Cl)cccc4Cl)cc32)c(C)c1C(=O)N1CCC[C@H]1CN1CCCC1` was 6.34%; that for `CC[C@H]1OC(=O)[C@H](C)C(=O)[C@H](C)[C@@H](O[C@H]2O[C@H](C)C[C@H](N(C)C)[C@@H]2O)[C@](C)(OC)C[C@@H](C)C(=O)[C@H](C)[C@H]2N(CCCCn3cnc(-c4cccnc4)c3)C(=O)O[C@]12C` was 5.78%.
`CC(=O)O[C@]1(C(C)=O)CC[C@@H]2[C@@H]3C[C@H](C)C4=CC(=O)CC[C@]4(C)[C@H]3CC[C@@]21C` displayed a parasite growth, % of DMSO control of 24.9%.
Compound `CC(C)[C@H](CO)Nc1nc(Nc2ccc(C(=O)O)c(Cl)c2)c2ncn(C(C)C)c2n1` returned a parasite growth, % of DMSO control of 29.4%.
As for `CC(C)C[C@H](CC(=O)O)C(=O)N[C@@H](Cc1c[nH]c2ccccc12)C(=O)N[C@@H](C)c1ccccc1`, the parasite growth, % of DMSO control worked out at 79.9%.
In the case of `CC#CCn1c(N2CCC[C@@H](N)C2)nc2c1c(=O)n(Cc1nc(C)c3ccccc3n1)c(=O)n2C` it was 58%; in that of `COc1cccc2c1CCCC2CCCN1CCN(C2CCCCC2)CC1` (stereo not given), 6.86%; in that of `Cc1ccc(F)c(NC(=O)Nc2ccc(-c3cccc4[nH]nc(N)c34)cc2)c1`, 6.52%.
Compound `COc1ccc2c(Oc3ccc(NC(=O)c4c(C)n(CC(C)(C)O)n(-c5ccccc5)c4=O)nc3)ccnc2c1` had a parasite growth, % of DMSO control of 9.27%.
Turning to `NC(=O)NN=Cc1ccc([N+](=O)[O-])o1`, the parasite growth, % of DMSO control was found to be 13.6%.
Consider `O=C(Nc1cccc(Br)c1)c1cccc(S(=O)(=O)N2CCCCCC2)c1`, for which the parasite growth, % of DMSO control worked out at 55.6%.
